# Inconclusive results are not listed. Unmarked numbers belong to inactive results. Activity calls are given as the source filed them. Calls follow the shape of the dose curve; as a rule, active = well fitted inhibition curve with a large enough effect; inconclusive = small, poorly fitted or top-dose-only effect; inactive = flat fitted curve, though single readings scatter.
# Biological target: Lysine-specific demethylase 5B (Homo sapiens) (UniProt Q9UGL1)
# Experiment: Optimization screen for KDM5B Histone Demethylases FDH coupled qHTS against the LOPAC library (AID 1347166); also: 0% is about no effect
# Conditions: KDM5B demethylation, FDH-coupled NADH fluorescence (FDH is formaldehyde dehydrogenase); series mostly up to 57.5 µM; activity, negative = inhibition: at the top concentration
# Excerpt: Assay Submitter (PI): Qin Yan, Ph.D. (Yale University) and Xiaodong Cheng, Ph.D. (MD Anderson)
# This project was funded as part of the NCI NEXT Program and Chemical Biology Consortium (CBC)
# The histone demethylases, KDM5A and KDM5B catalyze the demethylation of lysine 4 on histone H3 (H3K4me3/2). They
# are overexpressed in a variety of cancers and have been implicated in cancer cell growth, metastasis, drug resistance, and tumor growth. KDM5A is amplified and overexpressed in breast and gastric cancer; and is translocated in leukemia. While KDM5B is highly expressed in human mammary tumors and breast cancer cell lines, but not in normal adult breast tissue. Moreover, knockdown of KDM5B leads to upregulation of tumor suppressor genes, including BRCA1. The goal of this project is to employ qHTS to identify selective small molecule inhibitors of KDM5A/B demethylase activity to better understand the role of KDM5 in cancer and to develop novel therapies.
# We employed an FDH-coupled assay previously reported by Sakurai et al. to monitor in vitro KDM5 demethylase activity. Compounds showing dose response inhibition are re-acquired, validated, and tested for non-specific interference with the formaldehyde dehydrogenase (FDH) counterscreen. True inhibitors are validated using an AlphaLisa secondary screen, which employs an H3K4(me2-1)-specific antibody to monitor demethylation of a biotin-tagged H3K4(me3) peptide substrate. Inhibitors are profiled against KDM4A and KDM6A AlphaLisa counterscreens to determine level of demethylase specificity; and against the TruHits counterscreen to eliminate non-specific inhibitory activity on the AlphaLISA detection method. Selective inhibitors identified from the primary and secondary screening are tested in cells using immunofluorescence to monitor global H3K4 tri-methylation as a measure of KDM5A/B inhibition. This assay is run against the NCGC Lopac collection of about 1,200 compounds to evaluate its amenability to quantitative High Throughput Screening (qHTS) platform.
# Early Translation Branch (ETB)
# National Center for Advancing Translational Sciences (NCATS), Rockville, MD
# National Institute of Health (NIH), Bethesda, Maryland
# [1] Sakurai, M et al. A miniaturized screen for inhibitors of Jumonji histone demethylases. Mol Biosyst. 2010 Feb;6(2):357-64. doi: 10.1039/b912993f. Epub 2009 Oct 8.
# 1536-well Black, solid bottom, medium binding assay plate is purchased from Greiner Bio-one. The enzymes (KDM5B) and substrate (H3K4me3/2) are provided by the principal investigators. The buffer for this assay is composed of 50mM HEPES at pH 7.5 with 0.01% Tween-20.
# FDH coupled qHTS protocol:
# Three microliter enzyme mix (buffer + 200nM KDM5BDeltaAP final concentration) is dispensed into the assay plate using the BioRAPTR Flying Reagent Dispenser (FRD; Beckton-Dickenson). Compound (at various final concentration) and control solution is pin transferred to the assay plate using the Kalypsys 1536-pin tool apparatus. The assay plate is incubated for 10 min at room temperature followed by addition of 1uL substrate mix (buffer + 100uM ascorbic acid, 50uM ferrous ammonium sulfate, 12.5uM H3K4Me3, 25uM a-ketoglutarate, 0.25 mM NAD+, 0.25 U/mL formaldehyde dehydrogenase using the FRD yielding a total reaction volume of 4 uL. Initial fluorescence (Read1) is detected using the PerkinElmer ViewLux plate reader equipped with 340 nm excitation and 450 nm emission filters. The final fluorescence (Read2) signal is obtained after 30 min of room temperature incubation. Delta RFU is calculated (Read2 - Read1) and is used to generated dose response curves
# Sequence of Lysine-specific demethylase 5B (Homo sapiens) (Q9UGL1 whole entry, looked up): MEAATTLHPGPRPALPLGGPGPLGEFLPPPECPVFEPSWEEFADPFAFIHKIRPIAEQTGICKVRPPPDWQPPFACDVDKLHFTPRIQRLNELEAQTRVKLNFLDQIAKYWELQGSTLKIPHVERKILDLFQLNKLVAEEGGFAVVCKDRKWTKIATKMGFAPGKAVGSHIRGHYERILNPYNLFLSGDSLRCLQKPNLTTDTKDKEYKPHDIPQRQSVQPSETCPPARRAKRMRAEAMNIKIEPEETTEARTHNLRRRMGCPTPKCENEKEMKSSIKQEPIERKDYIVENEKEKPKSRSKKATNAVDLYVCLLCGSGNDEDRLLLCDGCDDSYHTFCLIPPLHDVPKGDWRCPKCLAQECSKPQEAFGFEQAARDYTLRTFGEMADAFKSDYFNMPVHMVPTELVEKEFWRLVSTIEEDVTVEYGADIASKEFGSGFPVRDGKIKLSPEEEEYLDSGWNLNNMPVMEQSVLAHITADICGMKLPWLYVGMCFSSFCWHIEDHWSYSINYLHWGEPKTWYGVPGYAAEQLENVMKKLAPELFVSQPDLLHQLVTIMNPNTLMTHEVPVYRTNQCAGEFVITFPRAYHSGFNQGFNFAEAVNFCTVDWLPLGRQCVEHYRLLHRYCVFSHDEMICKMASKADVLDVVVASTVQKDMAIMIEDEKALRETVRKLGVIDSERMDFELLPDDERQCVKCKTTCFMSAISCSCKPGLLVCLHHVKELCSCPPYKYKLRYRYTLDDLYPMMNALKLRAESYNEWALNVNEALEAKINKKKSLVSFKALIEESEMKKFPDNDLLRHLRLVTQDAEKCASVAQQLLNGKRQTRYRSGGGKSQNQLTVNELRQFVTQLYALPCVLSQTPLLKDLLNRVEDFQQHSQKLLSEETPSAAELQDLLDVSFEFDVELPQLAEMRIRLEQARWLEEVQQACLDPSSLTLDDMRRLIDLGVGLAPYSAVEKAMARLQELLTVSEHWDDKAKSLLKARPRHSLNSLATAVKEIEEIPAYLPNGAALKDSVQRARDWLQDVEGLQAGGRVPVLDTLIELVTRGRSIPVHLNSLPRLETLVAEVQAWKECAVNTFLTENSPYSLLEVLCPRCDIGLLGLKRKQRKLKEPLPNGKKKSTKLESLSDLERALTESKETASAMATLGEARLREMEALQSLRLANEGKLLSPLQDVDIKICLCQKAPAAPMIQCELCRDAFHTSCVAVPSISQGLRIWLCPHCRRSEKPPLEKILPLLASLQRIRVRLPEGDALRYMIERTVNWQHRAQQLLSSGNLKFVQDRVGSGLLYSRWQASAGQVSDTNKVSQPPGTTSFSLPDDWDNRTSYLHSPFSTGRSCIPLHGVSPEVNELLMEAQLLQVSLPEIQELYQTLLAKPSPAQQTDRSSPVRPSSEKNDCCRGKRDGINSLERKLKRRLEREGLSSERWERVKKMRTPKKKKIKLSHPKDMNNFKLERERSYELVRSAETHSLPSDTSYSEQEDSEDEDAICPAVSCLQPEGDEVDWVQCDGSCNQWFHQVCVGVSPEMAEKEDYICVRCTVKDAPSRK
Structure (SMILES),"activity, negative = inhibition [%]",outcome
Cc1cccc(C)c1NC(=O)CN1CCCC1=O,-8.88,
COC[C@H]1OC(=O)c2coc3c2[C@@]1(C)C1=C(C3=O)C2CCC(=O)[C@@]2(C)C[C@H]1OC(C)=O (stereo not given in full),-12.5,
CCC1(C2=NCCN2)Cc2ccccc2O1 (stereo not given),-0.71,
c1ccc(C2CC2)c(OCC2=NCCN2)c1,-6.99,
O=c1[nH]c2ccccc2n1CCCN1CCC(n2c(=O)[nH]c3cc(Cl)ccc32)CC1,-1.15,
C[C@@H]1O[C@@H](O[C@H]2C[C@@H](O)[C@]3(CO)[C@H]4[C@H](O)C[C@]5(C)[C@@H](C6=CC(=O)OC6)CC[C@]5(O)[C@@H]4CC[C@]3(O)C2)[C@H](O)[C@H](O)[C@H]1O,-6.4,
COc1ccc(C(CN(C)C)C2(O)CCCCC2)cc1 (stereo not given),-0.263,
O=C1NCN(c2ccccc2)C12CCN(CC1COc3ccccc3O1)CC2 (stereo not given),-5.23,
Cc1ncc(CNC(=O)N(CCCl)N=O)c(N)n1,0.592,
CC(=O)[C@H]1CC[C@H]2[C@@H]3CC[C@H]4C[C@H](O)CC[C@]4(C)[C@H]3C(=O)C[C@]12C,-0.698,
C[C@]12CCC(=O)C(O)=C1CC[C@@H]1[C@@H]2CC[C@]2(C)C(=O)CC[C@@H]12,-16.1,
CC(CCc1ccccc1)NC(C)C(O)c1ccc(O)cc1 (stereo not given),-3.05,
Nc1ccncc1,-3.57,
CC(C)=CCOc1c2occc2cc2ccc(=O)oc12,-22.2,
CCCN1CCC[C@@H]2Cc3nc(N)ncc3C[C@H]21,-24.5,
CCCN1CCC[C@@H]2Cc3[nH]ncc3C[C@H]21,,inactive
COc1ccccc1N1CCNCC1,-6.79,
NCC(O)c1ccc(O)cc1 (stereo not given),-6.03,
CC(=O)[C@H]1CC[C@H]2[C@@H]3CC[C@H]4C[C@](C)(O)CC[C@]4(C)[C@H]3CC[C@]12C,-3.98,
C=C(C)[C@H]1Cc2c(ccc3c2O[C@@H]2COc4cc(OC)c(OC)cc4[C@@H]2C3=O)O1,-18.9,
O=c1[nH]c2ccccc2n1C1CCN(CCCC(c2ccc(F)cc2)c2ccc(F)cc2)CC1,-20.6,
NCC1(CC(=O)O)CCCCC1,-4.08,
CCCC(C)(COC(N)=O)COC(=O)NC(C)C (stereo not given),1.45,
NCC(CC(=O)O)c1ccc(Cl)cc1 (stereo not given),-13.8,
c1ccc2c(c1)OCC(C1=NCCN1)O2 (stereo not given),-22.7,
CNCC(O)c1ccc(O)cc1 (stereo not given),-16.3,
Cc1cccc(C)c1NC1=NCCCS1,-0.828,
Fc1ccc(C(OCCN2CCN(CCCc3ccccc3)CC2)c2ccc(F)cc2)cc1,-11.6,
CC(O)(CS(=O)(=O)c1ccc(F)cc1)C(=O)Nc1ccc(C#N)c(C(F)(F)F)c1 (stereo not given),-4.02,
NN=C(N)N,,inactive

# From PubChem BioAssay (NCATS)
